Experimental data published in the supplement of paper PMC8975748.
Structures can show the parent of a compound that is named as a salt. ± gives the standard deviation of the averaged measurements.

Experiments:
[1] = system: Saccharomyces cerevisiae BY4741 SeMeCo community; experiment: mean cell size (pixel area) (pixels); higher = larger cells; details: 10 µM; 24 h; SM minimal medium
Summary of the method: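 A four-plasmid fluorescent Saccharomyces cerevisiae BY4741 community was tested; each plasmid complements one auxotrophy and carries a fluorescent marker. An overnight preculture at OD600 = 1.0 was diluted to OD600 = 0.3, and 70 µl was added to 384-well plates acoustically predosed with drug (final 10 µM) in SM medium for 24 h. Cells were fixed with paraformaldehyde and imaged by automated confocal microscopy, with analysis in Harmony. Mean cell pixel area per well is averaged over 3 replicates. Same SeMeCo high-content imaging drug screen: Selleck FDA-approved drugs at 10 µM, 24 h in SM medium, 384-well plates, 3 replicates.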

[2] = system: Saccharomyces cerevisiae BY4741 SeMeCo community; experiment: z-score of prototroph abundance vs DMSO median; higher = larger share of this subpopulation than in DMSO controls; details: 10 µM; 24 h; SM minimal medium; subpopulation (auxotrophy): Prototroph
Summary of the method: (§1)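 Automated confocal microscopy of paraformaldehyde-fixed cells was used to follow a Saccharomyces cerevisiae BY4741 community carrying four plasmids, each restoring one auxotrophy and encoding a distinct fluorescent protein. The community was pre-grown overnight to OD600 1.0, diluted to 0.3, and added at 70 µl to 384-well plates acoustically predosed with library drugs (10 µM final) for 24 h of growth in minimal SM medium. Single-auxotroph fluorescent strains set thresholds and autofluorescence correction, and each subpopulation's abundance was scored as a z-score against the vehicle-well median.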

[3] = system: Saccharomyces cerevisiae BY4741 SeMeCo community; experiment: z-score of subpopulation abundance vs DMSO median, subpopulation auxotrophic for M; higher = larger share of this subpopulation than in DMSO controls; details: 10 µM; 24 h; SM minimal medium; subpopulation (auxotrophy): M
Summary of the method: as §1

[4] = system: Saccharomyces cerevisiae BY4741 SeMeCo community; experiment: z-score of subpopulation abundance vs DMSO median, subpopulation auxotrophic for L; higher = larger share of this subpopulation than in DMSO controls; details: 10 µM; 24 h; SM minimal medium; subpopulation (auxotrophy): L
Summary of the method: as §1

[5] = system: Saccharomyces cerevisiae BY4741 SeMeCo community; experiment: z-score of subpopulation abundance vs DMSO median, subpopulation auxotrophic for U; higher = larger share of this subpopulation than in DMSO controls; details: 10 µM; 24 h; SM minimal medium; subpopulation (auxotrophy): U
Summary of the method: as §1

[6] = system: Saccharomyces cerevisiae BY4741 SeMeCo community; experiment: z-score of subpopulation abundance vs DMSO median, subpopulation auxotrophic for LU; higher = larger share of this subpopulation than in DMSO controls; details: 10 µM; 24 h; SM minimal medium; subpopulation (auxotrophy): LU
Summary of the method: as §1

[7] = system: Saccharomyces cerevisiae BY4741 SeMeCo community; experiment: z-score of subpopulation abundance vs DMSO median, subpopulation auxotrophic for LM; higher = larger share of this subpopulation than in DMSO controls; details: 10 µM; 24 h; SM minimal medium; subpopulation (auxotrophy): LM
Summary of the method: as §1

[8] = system: Saccharomyces cerevisiae BY4741 SeMeCo community; experiment: z-score of subpopulation abundance vs DMSO median, subpopulation auxotrophic for HM; higher = larger share of this subpopulation than in DMSO controls; details: 10 µM; 24 h; SM minimal medium; subpopulation (auxotrophy): HM
Summary of the method: as §1

[9] = system: Saccharomyces cerevisiae BY4741 SeMeCo community; experiment: z-score of subpopulation abundance vs DMSO median, subpopulation auxotrophic for UM; higher = larger share of this subpopulation than in DMSO controls; details: 10 µM; 24 h; SM minimal medium; subpopulation (auxotrophy): UM
Summary of the method: as §1

[10] = system: Saccharomyces cerevisiae BY4741 SeMeCo community; experiment: z-score of subpopulation abundance vs DMSO median, subpopulation auxotrophic for HL; higher = larger share of this subpopulation than in DMSO controls; details: 10 µM; 24 h; SM minimal medium; subpopulation (auxotrophy): HL
Summary of the method: as §1

[11] = system: Saccharomyces cerevisiae BY4741 SeMeCo community; experiment: z-score of subpopulation abundance vs DMSO median, subpopulation auxotrophic for HLU; higher = larger share of this subpopulation than in DMSO controls; details: 10 µM; 24 h; SM minimal medium; subpopulation (auxotrophy): HLU
Summary of the method: as §1

[12] = system: Saccharomyces cerevisiae BY4741 SeMeCo community; experiment: z-score of subpopulation abundance vs DMSO median, subpopulation auxotrophic for HLM; higher = larger share of this subpopulation than in DMSO controls; details: 10 µM; 24 h; SM minimal medium; subpopulation (auxotrophy): HLM
Summary of the method: as §1

[13] = system: Saccharomyces cerevisiae BY4741 SeMeCo community; experiment: z-score of subpopulation abundance vs DMSO median, subpopulation auxotrophic for LUM; higher = larger share of this subpopulation than in DMSO controls; details: 10 µM; 24 h; SM minimal medium; subpopulation (auxotrophy): LUM
Summary of the method: as §1

[14] = system: Saccharomyces cerevisiae BY4741 SeMeCo community; experiment: z-score of subpopulation abundance vs DMSO median, subpopulation auxotrophic for HLUM; higher = larger share of this subpopulation than in DMSO controls; details: 10 µM; 24 h; SM minimal medium; subpopulation (auxotrophy): HLUM
Summary of the method: as §1

[15] = system: Saccharomyces cerevisiae BY4741 SeMeCo community; experiment: z-score of subpopulation abundance vs DMSO median, subpopulation auxotrophic for HU; higher = larger share of this subpopulation than in DMSO controls; details: 10 µM; 24 h; SM minimal medium; subpopulation (auxotrophy): HU
Summary of the method: as §1

[16] = system: Saccharomyces cerevisiae BY4741 SeMeCo community; experiment: z-score of subpopulation abundance vs DMSO median, subpopulation auxotrophic for HUM; higher = larger share of this subpopulation than in DMSO controls; details: 10 µM; 24 h; SM minimal medium; subpopulation (auxotrophy): HUM
Summary of the method: as §1

[17] = system: Saccharomyces cerevisiae BY4741 SeMeCo community; experiment: z-score of subpopulation abundance vs DMSO median, subpopulation auxotrophic for H; higher = larger share of this subpopulation than in DMSO controls; details: 10 µM; 24 h; SM minimal medium; subpopulation (auxotrophy): H
Summary of the method: as §1

Structure (SMILES) | mean cell size [1] | z-score of prototroph abundance [2] | z-score of subpopulation abundance [3] | z-score of subpopulation abundance [4] | z-score of subpopulation abundance [5] | z-score of subpopulation abundance [6] | z-score of subpopulation abundance [7] | z-score of subpopulation abundance [8] | z-score of subpopulation abundance [9] | z-score of subpopulation abundance [10] | z-score of subpopulation abundance [11] | z-score of subpopulation abundance [12] | z-score of subpopulation abundance [13] | z-score of subpopulation abundance [14] | z-score of subpopulation abundance [15] | z-score of subpopulation abundance [16] | z-score of subpopulation abundance [17]
Cc1noc(NS(=O)(=O)c2ccc(N)cc2)c1C [Sulfisoxazole] | 12.4 ± 0.16 | -1.42 | 0.18 | 0.65 | 0.32 | 1.45 | 0.69 | 0.12 | 1.17 | 0.35 | 0.89 | 1.44 | 1.7 | 1.03 | – | – | –
CCOC(=O)C1=C[C@@H](OC(CC)CC)[C@H](NC(C)=O)[C@@H](N)C1 [Oseltamivir Phosphate] | 12.42 ± 0.039 | 1.28 | -0.5 | 0.45 | -1.55 | -0.72 | 0.27 | -0.4 | -1.29 | 0.28 | -0.07 | – | -0.21 | 0.24 | -0.98 | -1.09 | –
COC(=O)Nc1nc2cc(C(=O)c3ccc(F)cc3)ccc2[nH]1 [Flubendazole] | 12.19 ± 0.12 | – | -0.07 | 0.41 | -0.99 | -0.32 | 0.25 | 0.64 | -0.47 | – | 0.3 | -0.42 | 0.68 | -0.02 | – | – | 1.19
O=C1CCc2cc(OCCCCc3nnnn3C3CCCCC3)ccc2N1 [Cilostazol] | – | 0.97 | -0.68 | 0.75 | -0.86 | -0.63 | -0.83 | – | -0.9 | – | -0.44 | -0.55 | -0.52 | -0.57 | -0.16 | – | 0.02
CC(C(O)c1ccc(O)cc1)N1CCC(Cc2ccccc2)CC1 (configuration not stated) [Ifenprodil Tartrate] | 12.5 ± 0.24 | 0.98 | -0.68 | -0.15 | 0.69 | -0.38 | -0.75 | – | -0.03 | -1.19 | -1.12 | -0.92 | -0.99 | -1.11 | -0.43 | – | -0.73
NC1CCN(c2nc3c(cc2F)c(=O)c(C(=O)O)cn3-c2ccc(F)cc2F)C1 (configuration not stated) [Tosufloxacin p-Toluenesulfonate Hydrate] | 12.3 ± 0.29 | 0.74 | -0.77 | -0.11 | -0.39 | -0.88 | -0.53 | – | -0.74 | -0.52 | 0.67 | -0.56 | -0.71 | – | -0.62 | – | 0.41
CCOC(=O)C1=C(C)NC(C)=C(C(=O)OC)C1c1cccc([N+](=O)[O-])c1 (configuration not stated) [Nitrendipine] | 12.5 ± 0.13 | 0.18 | -0.21 | -1.96 | – | -0.48 | -1.23 | -0.08 | 0.62 | -0.8 | -0.48 | -0.87 | -1.36 | -1.04 | 1.51 | – | -0.06
CN1CCC[C@@H]1Cc1c[nH]c2ccc(CCS(=O)(=O)c3ccccc3)cc12 [Eletriptan HBr] | 12.5 ± 0.44 | 0.55 | 0.9 | 0.61 | -0.94 | -1.12 | 0.75 | 0.08 | -0.86 | – | -0.54 | -0.5 | – | – | -1.27 | – | 0.1
COc1ccc(C2CNC(=O)C2)cc1OC1CCCC1 (stereo not drawn) [S- (+)-Rolipram] | – | 1.36 | -0.3 | -0.9 | -0.01 | -0.96 | -0.87 | -0.72 | -1.18 | -0.58 | -1.07 | -0.94 | -1.24 | -1.15 | -0.33 | – | -0.73
CCCN[C@H]1CCc2nc(N)sc2C1 [Pramipexole dihydrochloride] | 12.3 ± 0.17 | 0.25 | -0.32 | -0.42 | -0.06 | -0.61 | -0.39 | -0.31 | 0.32 | 0.19 | -0.24 | – | -0.25 | 0 | 0 | 0.52 | -0.35
O=C(c1ccccc1)c1ccc2n1CCC2C(=O)O (configuration not stated) [Ketorolac] | 12.6 ± 0.32 | 0.73 | 0 | -0.04 | -0.78 | -0.64 | – | -0.76 | -1.16 | 0.33 | -0.97 | -0.11 | -0.52 | – | -1.29 | – | -0.3
Nc1ccc(C(=O)O)c(O)c1 [4-Aminosalicylic acid] | 12 ± 0.19 | 2.23 | 1.33 | 0.78 | -3.36 | -3.37 | 0.62 | 0.06 | -2.19 | 0.08 | -0.27 | – | -1.15 | -0.18 | -3.39 | -1.3 | –
CCn1cc(C(=O)O)c(=O)c2cc(F)c(N3CCN(C)CC3)cc21 [Pefloxacin Mesylate] | – | 0.1 | -0.16 | -0.33 | – | -0.06 | 0 | 0.05 | -0.04 | 0 | -0.54 | -0.1 | 0.18 | – | -0.36 | – | -0.3
C#C[C@]1(O)CC[C@H]2[C@@H]3CCC4=CCCC[C@@H]4[C@H]3CC[C@@]21C [Lynestrenol] | 12.5 ± 0.23 | 0.17 | -1.23 | -0.78 | 1.07 | -0.82 | – | -0.19 | 0.5 | -0.15 | -0.88 | -0.46 | -0.41 | – | – | – | 0.16
CC[C@@H]1/C=C(\C)C[C@H](C)C[C@H](OC)[C@H]2O[C@@](O)(C(=O)C(=O)N3CCCC[C@H]3C(=O)O[C@H](/C(C)=C/[C@@H]3CC[C@@H](O)[C@H](OC)C3)[C@H](C)[C@@H](O)CC1=O)[C@H](C)C[C@@H]2OC [Ascomycin (FK520)] | – | -1.94 | 1.34 | 0.1 | -0.06 | -0.23 | 1.39 | 1.4 | 0.63 | 2.56 | 2.5 | 1.57 | 2.23 | 2.95 | 1.75 | – | –
